# Screening results deposited in PubChem BioAssay by National Center for Advancing Translational Sciences (NCATS).
# Hits are enriched below; roughly 0.55% of the tested compounds scored in any of these assays.
# TRPV1 agonist = agonists of human vanilloid receptor 1 (TRPV1); TRPV1-expressing cells, Fluo-8 calcium influx, agonist mode; Q8NER1; activation, % at 8.33 µM; 320,000 compounds, 0.19% hits; in the data active = activation above about 80%; inconclusive = between about 30% and that limit; also: 0% is about no effect
# Target sequence (Q8NER1 whole entry, looked up): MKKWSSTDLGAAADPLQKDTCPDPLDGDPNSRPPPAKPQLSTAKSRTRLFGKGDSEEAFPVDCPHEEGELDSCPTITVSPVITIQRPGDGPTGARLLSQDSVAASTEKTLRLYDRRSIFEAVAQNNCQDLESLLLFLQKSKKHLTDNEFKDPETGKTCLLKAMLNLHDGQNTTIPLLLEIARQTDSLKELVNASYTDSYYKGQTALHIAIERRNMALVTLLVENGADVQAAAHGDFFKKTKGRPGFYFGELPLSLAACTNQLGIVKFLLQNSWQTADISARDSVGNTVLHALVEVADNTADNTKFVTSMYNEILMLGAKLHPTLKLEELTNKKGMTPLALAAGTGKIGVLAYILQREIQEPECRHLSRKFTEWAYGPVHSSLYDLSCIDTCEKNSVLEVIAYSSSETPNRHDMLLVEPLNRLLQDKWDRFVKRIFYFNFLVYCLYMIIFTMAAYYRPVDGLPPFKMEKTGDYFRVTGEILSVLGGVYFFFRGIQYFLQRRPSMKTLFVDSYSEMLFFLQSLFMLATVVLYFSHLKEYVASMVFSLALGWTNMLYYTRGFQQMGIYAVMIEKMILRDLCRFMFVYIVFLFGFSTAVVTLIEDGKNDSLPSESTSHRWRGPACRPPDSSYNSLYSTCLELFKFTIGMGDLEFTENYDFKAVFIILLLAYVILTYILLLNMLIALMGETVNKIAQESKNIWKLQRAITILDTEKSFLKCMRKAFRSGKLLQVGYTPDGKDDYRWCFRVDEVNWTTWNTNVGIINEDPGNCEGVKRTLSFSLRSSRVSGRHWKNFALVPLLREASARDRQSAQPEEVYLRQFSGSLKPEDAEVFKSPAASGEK
#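 Fluo-8 calcium influx in TRPV1-expressing cells, kinetic read (ex 480/em 520 nm). Compound added and read 3 min for agonist activity, followed by capsaicin at EC20 final and 2 min further read for enhancement.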
# IMPase Li inh = membrane-permeable IMPase blocker, potentiated with lithium | CHO-M1 cells, IP1 TR-FRET (IP-One), carbachol + lithium | 210,000 compounds, 0.35% hits | AID 1457 | Potency, µM (titrated, usually from 59.4 µM), inactives show at the top dose activity, negative = IMPase inhibition, most hits filed as inhibitors;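 also: IP1 builds up when IMPase is blocked and the TR-FRET signal falls; potency is read from the fitted curve at half-maximal effect; plate controls were basal vehicle for no effect and high inhibitor control for full effect; nearly all actives have a fitted effect of over 50% in size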
#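 Test compounds were applied to CHO-M1 cells previously cultured for 16–30 h at 2000 per well. A small lithium amount accompanied them; after 30 min at 37C, IP1 was quantified by TR-FRET.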
# TRPV1 PAM = enhances activation of the human vanilloid receptor TRPV1 | Q8NER1 | TRPV1-expressing cells, Fluo-8 calcium influx, capsaicin EC20 potentiation | potentiation, % at 8.33 µM | 320,000 compounds, 0.02% hits; in the data active = potentiation above about 80%; inconclusive = between about 30% and that limit; also: 0% is about no effect
#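 Fluo-8 calcium influx in TRPV1-expressing cells, kinetic read (ex 480/em 520 nm). Compound added and read 3 min for agonist activity, followed by capsaicin at EC20 final and 2 min further read for enhancement.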
# A-T KAP1 phos = potential ataxia-telangiectasia treatment; F2112 A-T fibroblasts, KAP-1 phosphorylation AlphaLISA; neocarzinostatin DNA damage 30 min before lysis; Potency, µM (titrated, usually from 57.5 µM), without a hit: top-dose activation, hits mostly activators; 320,000 compounds, 0.19% hits; also: potency is read from the fitted curve at half-maximal effect; % of control where 0% means no effect; nearly all actives have a fitted effect of over 45% in size
#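 hTERT-immortalized A-T patient fibroblasts (F2112), 500 cells/well in OPTI-MEM, 1% FBS, got compounds for 60 min, then NCS for 30 min at 37C. Lysates were then assayed for phospho-KAP-1 by AlphaLISA (anti-pKAP1 donor, anti-KAP1 acceptor beads), 6 hr at 25C.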
# * hit, by the source's call; ? = inconclusive; . = no result given; ! = a repeat was not active; [ ] = dose if it differs, or a comment. Unless noted, calls follow the shape of the dose curve; as a rule, active = well fitted curve in the direction sought with a large enough effect; inconclusive = small, poorly fitted or top-dose-only effect, or another doubt; inactive = no such curve, though single readings can be large; an effect the other way counts as inactive or inconclusive.
SMILES,TRPV1 agonist,IMPase Li inh,TRPV1 PAM,A-T KAP1 phos
O=C1CCC(=O)N1c1nc2n(n1)C(c1ccccc1)C=C(c1ccc(Br)cc1)N2 (centres undefined),-7,11µM*,-2,1%
CCc1cc2ccccc2nc1SCC(=O)Nc1cc(C)on1,16,10µM*,2,-4%
CCOC(=O)C1=C(C)N(c2ccc(OC)cc2)C(=O)/C1=C\c1cccs1,4,-2%,23,9%
COCCN(C(=S)Nc1ccccc1C)C(C)c1ccco1 (centres undefined),-2,.,16,32µM*
O=S(=O)(c1ccccc1)N1N=C(c2cccs2)CC1c1ccc(F)cc1 (centres undefined),1,11%[38.3 µM],11,5%
COCCNC(=O)c1c(N)n(-c2cccc(C)c2)c2nc3ccccc3nc12,-6,-5%[38.3 µM],5,3.5µM*
O=C(NCCC1=CCCCC1)c1ccc(Cl)c(S(=O)(=O)N2CCCCC2)c1,?,.,-1,4%
O=c1[nH]c(SCc2c(Cl)c(Cl)c(Cl)c(Cl)c2Cl)nc(=S)[nH]1,.,9%,.,.
CC(=O)C1=C(C)NC(SCC(=O)c2ccccc2)=C(C#N)C1c1ccco1 (centres undefined),6,2%[38.3 µM],-8,4%
COc1ccc(C(=O)Nc2ccc(C3=NNC(=O)CC3C)cc2NC(=O)c2ccc(OC)cc2)cc1 (centres undefined),84*,0%,-3,0%
COc1ccc(NC(=O)CCC(=O)c2ccc(-c3ccccc3)cc2)cc1,-3,32µM*,?,-2%
Cc1ccc(-c2cc(C(=O)NN3CCOCC3)c3cc(Br)ccc3n2)o1,3,-12%,11,0%
O=C(Nc1nnc(C2CCCCC2)s1)c1ccc(Br)s1,80*,10µM*,-7,10%
COc1ccc(N2CCN(c3ncnc4scc(-c5ccc(F)cc5)c34)CC2)cc1,-3,.,-29,3%
CC(=O)Nc1ccc(-c2cc(-c3ccc(NC(C)=O)cc3)nc(-c3ccccc3)n2)cc1,8,32µM*,-14,4%
O=C(SCc1cccc2ccccc12)c1ccc(Cl)cc1,.,-1%,.,.
O=C(c1cc(-c2ccc(Cl)cc2)on1)N1CCOCC1,.,20%[38.3 µM],.,7%
CCN1CCCC1CNS(=O)(=O)c1ccc(Br)cc1 (centres undefined),0,.,-7,2.8µM*
COc1ccc(OC)c(-c2ccc(C(=O)O)o2)c1,.,-4%,.,.
COc1ccc(C(=O)NCCC2=CCCCC2)cc1[N+](=O)[O-],88*,-8%,-26,-1%
O=c1c(-c2ccc(F)cc2)nc2cnc(N3CCOCC3)nc2n1Cc1ccc(F)cc1,.,6%,.,.
CCOC(=O)C(Cc1ccccc1)C(=O)Nc1cccc(C)c1 (centres undefined),85*,8%,-15,-3%
CCN(C(=O)c1cc2c(=O)n3cccc(C)c3nc2n1CCCOC)C1CCCCC1,?,.,-17,35µM*
CC(C)(C)CC(=O)Nc1nnc(-c2cccs2)s1,-3,11µM*,-3,0%
CCc1nnc(NC(=O)CSc2ncnc3c2cnn3-c2ccc(OC)cc2)s1,-4,10µM*,-1,-1%
SMILES,TRPV1 agonist,IMPase Li inh,TRPV1 PAM,A-T KAP1 phos
O=C(Nc1nnc(-c2ccccc2F)s1)Nc1ccccc1F,-4,10µM*,1,-2%
O=[N+]([O-])c1ccc(Cl)c(CNc2ncnc3c2ncn3[C@@H]2CCCCO2)c1,.,8%,.,.
c1ccc(-n2c3ccccc3c3ccccc32)cc1,-2,.,5,25µM*
O=C(Nc1ccc2c(c1)OCO2)C1CCN(C(=O)CSc2ncnc3ccccc23)CC1,81*,-6%[38.3 µM],-8,-5%
CC1(C)S[C@@H]2[C@H](C(=O)O)N=C(Cc3ccccc3)N2[C@H]1C(=O)O,.,10%,.,.
CCN1CCN(C2=CC3=CC(=C(C#N)C#N)CCC3CC2)CC1 (centres undefined),99*,25%,-21,-3%
CC(=O)c1sc(Nc2ccccn2)nc1C,-3,14µM*,1,4%
CCOC(=O)C1=C(C)NC(=O)N[C@@H]1c1coc2cc(C)cc(C)c2c1=O,.,9%,.,.
N=c1c2c(ncn1Cc1ccco1)Oc1cc(O)ccc1C2c1ccccc1 (centres undefined),6,.,5,16%
CCCC(c1cc(C(C)(C)C)c(O)cc1C)c1cc(C(C)(C)C)c(O)cc1C,.,-2%,.,.
O=C(O)[C@@H]1[C@H](C(=O)O)[C@H]2C(=O)C=C[C@H]1N2Cc1ccccc1,.,10%,.,.
C=C(C)C(=O)OCC(C)O (centres undefined),.,-7%,.,.
Cc1ccc(-n2c(=O)[nH]c3c(oc4ccccc43)c2=O)cc1,14,-5%,-7,6%
Cn1c2ccccc2c2nnc(SCC(=O)Nc3ccccc3F)nc21,-2,.,30,-3%
COC(=O)C1=C(C(=O)OC)[C@@H]2N(C)c3ccc(OC)cc3[C@@]23C[C@@H](C(=O)OC)N(S(=O)(=O)c2c(C)noc2C)C3=N1,.,4%,.,.
Cc1ccc(OCCSc2nc3ccccc3n2CC(=O)O)cc1C,-2,.,95*,0%
COc1cccc(C2C(C(=O)c3cc4ccccc4o3)=C(O)C(=O)N2c2cc(C)on2)c1OC (centres undefined),-3,11µM*,29,-4%
CCOC(=O)c1c(/C=N/Nc2ccccc2)c2sc(C)cc2n1C,.,.,.,5%
O=c1cc(-c2ccccc2O)oc2c1ccc1ccccc12,.,8%,.,.
C[N+](C)(C)C(C1=CCCC1=O)c1ccccc1 (centres undefined),.,-8%,.,.
CCc1nnc(NC(=O)CSc2nc(-c3ccccc3)nc3ccccc23)s1,1,10µM*,13,2%
O=C(CN1C(=O)c2cccc([N+](=O)[O-])c2C1=O)NCc1ccccc1,-6,.,4,3.2µM*
COC(=O)[C@@H](NC(=O)N1CCc2nc(COc3ccccc3)c3c(c2C1)CO[C@@H](C)C3)C(C)C,.,-3%,.,.
COc1cc(OC)c(-c2c3cc(O)c(=O)cc-3oc3cc(O)c(O)cc23)cc1OC,104*,5%,-13,-18%
FC(F)Oc1ccc(-n2cc(-c3ccccc3)[n+]3c2CCCCC3)cc1,0,.,9,14µM*
SMILES,TRPV1 agonist,IMPase Li inh,TRPV1 PAM,A-T KAP1 phos
N=C(N)SCCSC(=N)N,.,-2%,.,.
Cc1cc(C)c(O)c(NC(=S)NC(=O)Cc2ccccc2)c1,81*,.,5,0%
Cc1ccc(Nc2nc(N)c([N+](=O)[O-])c(N3CCOCC3)n2)cc1C,-6,1%,14,-7%
COc1ccc(CCNC(=O)COc2ccc(-c3ccccc3)cc2)cc1OC,-5,10µM*,18,9%
NC(=S)c1cc2ccc(O)cc2oc1=O,2,3.2µM*,-9,-4%
Oc1ccc2ccccc2c1/C=C\c1ccc2c(Br)cc(Br)c(O)c2n1,.,2%,.,.
Cc1ccc(OCC(=O)N(Cc2cccs2)C2CCS(=O)(=O)C2)cc1C (centres undefined),-2,.,-13,2.2µM*
O[C@@H](C1=C/C(=C\c2ccncc2)c2ccccc21)c1ccncc1,.,-9%,.,.
